# Screening data (PubChem BioAssay)
# The list is not random: actives were taken first. Their share in the collection is about 2.9%.
# ADAM10 inh: inhibitors of human ADAM10; recombinant ADAM10, EDANS/DABCYL FRET peptide cleavage, 3 h; inhibition, % at 7 µM; O14672; 370,000 tested, 0.62% active;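 active = inhibition above a per-campaign cutoff equal to the mean of compounds falling between control-based bounds plus 3 SD, cut at about 20% in these data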
# ADAM17 inh: inhibits human ADAM17; P78536; recombinant ADAM17, EDANS/DABCYL FRET peptide cleavage; inhibition, % at 6.95 µM; 370,000 tested, 0.83% active;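 active = inhibition above the mean of compounds lying between control limits plus 3 SD, set per campaign, cut at about 8.5% in these data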
# Target sequence (P78536 215-824 limits assumed): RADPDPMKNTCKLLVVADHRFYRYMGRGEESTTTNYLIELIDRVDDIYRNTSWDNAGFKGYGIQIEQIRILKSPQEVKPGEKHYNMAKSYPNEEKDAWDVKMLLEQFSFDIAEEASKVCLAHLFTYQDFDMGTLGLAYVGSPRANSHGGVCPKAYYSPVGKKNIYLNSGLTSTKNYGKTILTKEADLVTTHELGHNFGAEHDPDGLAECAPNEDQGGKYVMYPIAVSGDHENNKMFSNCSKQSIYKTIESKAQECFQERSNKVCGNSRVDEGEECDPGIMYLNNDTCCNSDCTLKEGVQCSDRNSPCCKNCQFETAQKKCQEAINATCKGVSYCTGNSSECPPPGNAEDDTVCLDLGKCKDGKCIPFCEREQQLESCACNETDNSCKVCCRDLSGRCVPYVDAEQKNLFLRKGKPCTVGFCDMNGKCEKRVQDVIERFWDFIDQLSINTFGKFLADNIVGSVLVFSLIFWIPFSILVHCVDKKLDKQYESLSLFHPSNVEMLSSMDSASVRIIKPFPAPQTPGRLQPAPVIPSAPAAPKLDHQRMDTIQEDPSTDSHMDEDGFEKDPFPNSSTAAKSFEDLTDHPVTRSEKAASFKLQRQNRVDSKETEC
# PLC-gamma1 inh: inhibitors of human phospholipase C gamma1; inhibition, % at 12.2 µM; 370,000 tested, 0.84% active; P19174; purified PLC-gamma1, fluorogenic substrate, fluorescence; in the data active = inhibition above about 9.5%
# KLK7 zymogen act: activators of human kallikrein-7 zymogen. activation, % at 7 µM. 370,000 tested, 0.9% active. purified proKLK7, EDANS-DABCYL substrate fluorescence; 100% is mature enzyme control, 0% vehicle;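 active = activation above the mean of all tested compounds plus 3 SD, computed per campaign excluding outliers beyond control limits, cut at about 13% in these data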
# PLCb3 inh: blocks human PLC-beta3 enzyme activity | 370,000 tested, 0.18% active | Q01970 | Purified PLC-beta3, fluorogenic substrate, fluorescence | AID 720704 | inhibition, % at 12.2 µM
# PLCgamma1 ctr: PLC-gamma1 inhibition, counter-screen for PLC-beta3 hits; shares compounds with PLC-gamma1 inh; purified PLC-gamma1, fluorogenic substrate, fluorescence; inhibition, % at 12.3 µM; 3,300 tested, 3.1% active; AID 743258; in the data active = inhibition above about 9.5%
# PLCb3 confirm: confirmation of human PLC-beta3 inhibitors; shares compounds with PLC-gamma1 inh; purified PLC-beta3, fluorogenic substrate fluorescence; inhibition, % at 12.3 µM; 3,300 tested, 1% active; AID 743261
# Hits are given with their value; 0 = inactive; - = no result given. Cut-off read from the data, not from the text of the source, unless noted: active = inhibition above about 11%; inactive = the rest.
SMILES,ADAM10 inh,ADAM17 inh,PLC-gamma1 inh,KLK7 zymogen act,PLCb3 inh,PLCgamma1 ctr,PLCb3 confirm
CCCCCCn1c(=O)n2n(c1=O)C[C@]1(OC(=O)NC3CCCC3)CN(S(=O)(=O)c3ccc(C)cc3)C[C@]1(O)C2,0,0,11.3,0,0,0,0
CCOc1ccc(CN2CCN(c3ncnc4scc(-c5ccccc5)c34)CC2)cc1,0,0,10.0,0,0,0,0
c1ccc(NN(Cc2ccncc2)c2ccccc2)cc1,0,0,0,0,0,-,-
COc1ccc(CN(C)C(=O)COC(=O)c2cnc(Cl)c(Cl)c2)cc1,0,0,0,0,0,-,-
Cc1ccc(C(=O)NCC(=O)NCC(=O)OCC(=O)c2ccc(F)cc2)cc1,0,0,13,0,0,0,0
c1ccc(Cc2nnc3sc(-c4cccs4)nn23)cc1,0,0,0,0,0,-,-
O=C(NCc1ccc(F)cc1)c1cc2c(s1)CCCC2,0,0,16,0,15,0,11
Cc1ccc(-n2nc3c(=O)n(CCCC(=O)NCc4ccccc4C)nc(C)c3c2C)cc1,0,0,14,0,0,0,0
O=C(Cn1ccc([N+](=O)[O-])n1)Nc1nccs1,0,0,9.6,0,0,0,0
Cn1cc(CN2CCC(C(=O)NC(c3ccc(-c4ccccc4)cc3)c3cnccn3)CC2)c2ccccc21 (stereo unspecified),0,0,12,0,0,0,0
O=C(COC(=O)c1ccccc1SCC(=O)N1CCCC1)NC1CCS(=O)(=O)C1 (stereo unspecified),0,0,0,0,0,-,-
Cc1ccc(CNC(=O)Cn2cccc2C(=O)c2ccccc2)cc1,0,0,12,0,0,0,0
O=C(C[n+]1cccc(CNC(=O)c2ccc(OC(F)F)cc2)c1)Nc1cccc(C(F)(F)F)c1,0,0,0,0,11.8,0,0
C[C@H](NC(=O)c1nc[nH]c1C(=O)NCC(=O)OC(C)(C)C)C(=O)OC(C)(C)C,0,0,0,0,0,-,-
O=c1cc([O-])[n+]2c3n1CCCN3CCC2,0,0,0,0,12.2,0,0
Nc1nc(N)c(N=O)c(Nc2ccc(Cl)c(Cl)c2)n1,0,0,0,0,0,-,-
O=C(NCCc1ccccc1)C1CCN(S(=O)(=O)c2cccs2)CC1,0,0,9.8,0,0,0,0
Cc1cc(C)c2c(=O)[nH]n(C3CC(C)N(C)CC3C)c2n1 (stereo unspecified),0,0,9.7,0,0,0,0
O=C(NCCc1ccc(O)cc1)c1[nH]c(C(F)(F)F)nc1-c1ccccc1,0,0,13,0,0,0,0
Cn1cccc1-c1nc2ccc(NC(=O)c3ccc([N+](=O)[O-])cc3)cc2[nH]1,0,0,14,0,0,0,0
O=C(O)CCSc1nnc(COc2ccc([N+](=O)[O-])cc2)n1-c1ccccc1,0,0,11,0,0,0,0
CCC(C)NS(=O)(=O)c1ccc(F)c(C(=O)Nc2c(F)cc(F)cc2Br)c1 (stereo unspecified),0,0,0,0,0,-,-
CCCOc1ccccc1OCC(=O)Nc1cc(Cl)ccc1-n1cncn1,0,0,11,0,0,0,0
CC1CCCCN1C(=O)C(Cc1ccccc1)N1C(=O)C2CCCCC2C1=O (stereo unspecified),0,0,10.9,0,11.4,0,0
O=C(Cn1c(=O)oc2ccccc21)Nc1ccc(Cl)cc1,0,0,11,0,0,0,0
SMILES,ADAM10 inh,ADAM17 inh,PLC-gamma1 inh,KLK7 zymogen act,PLCb3 inh,PLCgamma1 ctr,PLCb3 confirm
COc1cccc(-c2ccc(NC(=O)C3CCCN(Cc4cccc(C)n4)C3)cc2)c1 (stereo unspecified),0,0,0,0,0,-,-
NS(=O)(=O)c1ccccc1,0,0,15,0,11,0,0
COc1ccc(CNCC(O)(c2ccccc2)c2ccccc2)cc1,0,0,19,0,0,0,0
COc1ccc(NC(=O)CN(C)CC(=O)NC(=O)NC2CCCCC2)cc1,0,0,0,0,0,-,-
O=C(c1ccccc1)c1c[nH]c(C(=O)NNc2ccccc2)c1,0,0,0,0,0,-,-
CC(C)(C)CN1CCNC(=O)C1CC(=O)N1CCOc2ccccc2C1 (stereo unspecified),0,0,0,0,0,-,-
O=C(c1cccs1)N1CCc2c([nH]c3ccccc23)C1c1ccccn1 (stereo unspecified),0,0,0,0,0,-,-
Cc1ccccc1C(=O)NC1CCN(Cc2nnnn2C2CCCC2)CC1,0,0,14,0,0,12,0
COc1ccc(CNC(=O)C2(C)Cc3c(-c4cccc(C(N)=O)c4)ccnc3O2)cc1OC (stereo unspecified),0,0,10,0,0,0,0
COC(=O)c1ccc(Cl)c(NC(=O)CN(c2ccc(OC)c(OC)c2)S(C)(=O)=O)c1,0,0,0,0,0,-,-
COc1ccc2[nH]c(=O)c(CN(Cc3ccco3)C(=O)c3ccccc3)cc2c1,0,0,0,0,0,-,-
O=[N+]([O-])c1ncn(Cc2ccccc2Cl)n1,0,0,0,0,13,0,0
COC(=O)C[C@H]1C=C[C@@H](C(C(=O)OC)C(=O)OC)CN1C(C)=O,0,0,31,0,0,0,0
CCN(c1ccccc1)S(=O)(=O)c1ccc(C(=O)Nc2ccncc2)cc1,0,0,0,0,0,-,-
O=C(O)c1nn(CCOc2cccc(Cl)c2)c(=O)c2ccccc12,0,0,0,0,0,-,-
CCOc1ccc(-c2cc(C(=O)NC3CCCCC3)[nH]n2)c(C)c1,0,0,0,0,12,0,0
COc1ccc(NC(=O)Cc2csc(NC(=O)Nc3ccccc3OC)n2)c(OC)c1,0,0,0,0,0,-,-
Cc1ccc(SCc2cc(=O)[nH]c(Nc3nc(C)c4cccc(C)c4n3)n2)cc1,0,0,13,0,0,0,0
O=C(CSc1nc2ccccc2c(=O)n1-c1ccc(Cl)c(Cl)c1)Nc1ccc2c(c1)CCC2,0,0,11,0,0,0,0
Cn1c(CSCc2ccccc2Cl)nnc1SCC(=O)Nc1nccs1,0,0,15,0,0,0,0
CSCCC(NS(=O)(=O)c1ccc(Cl)cc1)C(=O)OCC(=O)c1ccc(F)cc1 (stereo unspecified),0,0,0,0,11.6,0,0
O=C(Nc1nnc(CCc2ccccc2)s1)c1ccccc1,0,0,0,0,0,-,-
CCOc1ccc(NC(=O)C2CCN(S(=O)(=O)c3cccnc3)CC2)cc1,0,0,12,0,0,0,0
O=C(/C=C/c1ccc([N+](=O)[O-])cc1)NC1CC2CCC1C2 (stereo unspecified),0,0,14,0,0,0,0
CCCCOc1ccc(C(=O)N/C(=C\c2ccc(OC)cc2)C(=O)OCc2ccco2)cc1,0,0,0,0,0,-,-
O=C(O)c1cc2c(cc1Cl)N1CCCCCC1=NS2(=O)=O,0,0,19.2,0,0,0,0
